tim23-1 inh = growth inhibitors of tim23-1 mutant yeast, primary screen, luminescence, uHTS; AID 463212, 2010; S. cerevisiae tim23-1 growth, BacTiter-Glo luminescence, 24 h; inhibition, % at 20 µM; 1.3% of 330,000 active;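 active = growth inhibition of the mutant yeast at or above 50%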;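 also: temperature-sensitive mutant grown at 25 °C; plate controls were DMSO-treated mutant yeast for no effect and medium wells lacking yeast for full effect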
TIM10 inh = growth inhibitors of isogenic TIM10 control yeast, primary screen, counter-screen for tim10-1 yeast inhibitor project, luminescence, uHTS; S. cerevisiae TIM10 strain growth, BacTiter-Glo luminescence, 24 h; inhibition, % at 10 µM; 1.4% of 330,000 active; AID 463195, 2010;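 active = inhibition of 40% or more at the single tested concentration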;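 also: wild-type TIM10 isogenic control strain grown at permissive 25 °C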
PfHsp90 yeast 2 = growth inhibition of PfHsp90-expressing yeast, primary screen, antimalarial PfHsp90 inhibitor project, S. cerevisiae, BacTiter-Glo luminescence, single point, set 2; BacTiter-Glo ATP, 48 h; yeast lacking PDR1 and PDR3 efflux regulators; inhibition, % at 9.4 µM; 0.32% of 310,000 active;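 active = every replicate shows inhibition above about 80%, whatever the replicate mean, limit read from the data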;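 also: 0% = DMSO neutral controls and 100% = 20 µM radicicol positive controls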
tim10-1 inh = growth inhibitors of tim10-1 mutant yeast, primary screen, luminescence, uHTS; S. cerevisiae tim10-1 ts strain growth, BacTiter-Glo, 24 h; inhibition, % at 20 µM; 2.2% of 330,000 active; AID 463190, 2010;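 active = inhibition of at least 40%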;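 also: mutant grown at 25 °C; 0% = DMSO wells with yeast and 100% = wells holding no yeast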
NLRP3 yeast inh = NALP3 inflammasome inhibitors in reconstituted yeast, primary screen, luminescence, uHTS | Yeast reconstituted NLRP3/ASC/caspase-1, beta-gal luminescence, 24 h | inhibition, % at 10 µM | 0.39% of 330,000 active | AID 2825, 2010;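 active = inhibition of 50% or more; inactive = inhibition below 50%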;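 also: plate controls were induced DMSO wells for no effect and uninduced yeast grown without galactose for full effect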
NALP1 yeast inh = NALP1 inflammasome inhibitors in reconstituted yeast, colorimetric, S. cerevisiae, triplicate retest; S. cerevisiae NALP1/ASC/caspase-1 growth, X-gal OD620, 72 h; inhibition, % at 10 µM; 0.61% of 280,000 active; in the data active = inhibition mostly above about 24%, no sharp cut-off; inactive = mostly below about 32%
tim10-1 conf = growth inhibitors of tim10-1 mutant yeast, confirmation, single concentration, luminescence, S. cerevisiae. inhibition, % at 20 µM. shares compounds with tim10-1 inh. S. cerevisiae tim10-1 ts strain growth, BacTiter-Glo, 24 h. 56% of 7,400 active;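 active = inhibition of yeast growth at or above a set limit in either of two repeat tests at 20 µM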;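 also: tim10-1 mutant grown at permissive 25 °C to find synthetic lethal compounds; 0% = DMSO yeast wells and 100% = medium wells without yeast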
* hit, by the source's call; . = no result shown. Sampled rows, rich in hits. Any-hit rate of the full collection: about 4.2%.

SMILES	tim23-1 inh	TIM10 inh	PfHsp90 yeast 2	tim10-1 inh	NLRP3 yeast inh	NALP1 yeast inh	tim10-1 conf
Cc1nc(-c2ccccc2)sc1-c1n[nH]c(=S)n1C	38	26	.	48*	11	-8	12
COc1cccc(NC(=O)COC(=O)c2ccc(S(=O)(=O)NCc3ccco3)cc2)c1	1	2	8	13	4	10	.
Cc1cc(NC(=O)c2ccccc2)cc(NC(=O)c2ccccc2)c1C	2	0	17	2	18	28	.
Fc1ccccc1CNc1ccc(Cl)c(Cl)c1	30	14	-11	61*	19	-1	69*
CC(C(=O)NCC1CCCCC1)N1CCN(S(=O)(=O)/C=C/c2ccccc2)CC1 (centres undefined)	17	20	-4	41*	-15	42	13
COc1ccc(C(=O)/C=C/c2ccccc2)c(O)c1	34	40	23	49*	20	3	47*
CCCCN=CC1=C(O)CC(c2ccccc2)CC1=O (centres undefined)	-2	-5	17	0	13	9	.
Cc1cc(C)nc(NC(=S)NC(=O)c2ccccc2)n1	8	-10	6	-10	22	-14	.
COc1cccc(NC(=O)Cn2c3ccccc3c3nc4n(c(=O)c32)CCCS4)c1	16	15	-2	17	12	19	.
CCOC(=O)c1c(S(=O)(=O)N2CCCC(C(=O)Nc3ccc(C)cn3)C2)c(C)n(C)c1C (centres undefined)	-3	5	19	-11	1	-7	.
Cc1ccc(/C(N)=N/OC(=O)C(C)c2ccc([N+](=O)[O-])cc2)cc1 (centres undefined)	42	38	3	46*	-9	12	51*
O=C1c2ccccc2S(=O)(=O)N1CC(O)Cn1ccc2ccccc21 (centres undefined)	45	23	-7	42*	21	12	20
CN1CCN(C(=S)NC(=O)/C=C/c2cccc3ccccc23)CC1	19	18	-17	51*	-2	.	9
Cc1ccc(-c2nnc(N3CCOCC3)c3ccccc23)cc1S(N)(=O)=O	5	-1	13	21	5	.	.
CC1(C)Cc2c(C#N)c(N3CCN(C(=O)c4ccccc4)CC3)nc(-c3ccco3)c2CS1	18	25	-20	44*	3	-7	33*
O=C(/C=C/c1ccccc1)CC(O)(c1ccccc1)C(F)(F)F (centres undefined)	31	27	-23	45*	42	9	39*
CC(=NC1CCCCC1)C1=C(O)c2ccccc2C1=O	34	22	-21	41*	24	6	6
CC(C)=CCC1=C(OCC(=O)O)C(=O)c2ccccc2C1=O	49	34	-9	52*	-12	-1	44*
CSc1ccccc1OCc1cc(C(=O)N2CCC(Oc3cccnc3)CC2)no1	39	40	.	43*	17	9	37*
O=S(=O)(c1ccc(NC(=S)N/N=C/c2c3ccccc3cc3ccccc23)cc1)N1CCOCC1	17	34	-49	50*	-1	10	30*
N/C(=N\OC(=O)C1CCCCC1)c1ccncc1	11	14	4	19	-4	1	.
Cc1cccc(N2CCN(C(c3cccs3)c3nnnn3C(C)(C)C)CC2)c1C (centres undefined)	14	28	-6	14	1	19	.
COc1ccccc1/C=C1\SC(=S)N(CCC(=O)N2CCCCC2CCO)C1=O (centres undefined)	34	16	2	42*	12	2	9
O=S(=O)(c1ccc(NC(=S)N/N=C/c2ccc(Oc3ccccc3)cc2)cc1)N1CCOCC1	-2	-9	16	4	3	-30	.
COc1cc(Nc2nc3ccccc3nc2NS(=O)(=O)c2ccc([N+](=O)[O-])cc2)cc(OC)c1OC	38	22	-8	46*	9	-5	35*
SMILES	tim23-1 inh	TIM10 inh	PfHsp90 yeast 2	tim10-1 inh	NLRP3 yeast inh	NALP1 yeast inh	tim10-1 conf
Fc1ccc(CSc2ncnc3c2oc2ccccc23)cc1	.	.	-2	.	.	31	.
Clc1cccc(-c2nc(-c3ccccn3)no2)c1	-6	1	35	17	9	-6	.
CCOP(=O)(OCC)/C(C#N)=C/c1ccc(-c2ccc(F)cc2F)o1	34	9	-6	47*	-3	9	32*
O=C(CC1C(=O)NCCN1Cc1cccc(Oc2ccccc2)c1)NCCc1cscn1 (centres undefined)	20	16	-15	42*	-3	-8	28
CCOC(=O)C1=C(COC(=O)CCCOc2ccccc2)NC(=O)NC1C (centres undefined)	1	-14	7	-18	15	.	.
C=CCOc1ccc(C2/C(=C(\O)c3ccc4c(c3)CC(C)O4)C(=O)C(=O)N2CCN2CCOCC2)cc1OCC (centres undefined)	16	3	-4	-8	-7	12	.
COc1ccc(Cl)cc1NC(=S)NCCc1ccc(F)cc1	34	33	-64	51*	-61	-3	34*
O=S(=O)(Nc1cccc(S(=O)(=O)N2CCCC2)c1)c1cccs1	5	1	13	8	6	.	.
Cc1ccc(S(=O)(=O)N/N=C\c2cc([N+](=O)[O-])ccc2Cl)cc1	37	22	-19	46*	10	41	32*
CC1=CC(C)(C)Nc2ccc(OC(=O)CCN3C(=O)c4ccccc4C3=O)cc21	37	38	8	40*	14	23	32*
NC(=S)N=Nc1ccc(O)cc1	.	.	-9	.	.	.	.
CCOc1ccc2oc(C(=O)OC(C(=O)NC(N)=O)C(C)C)c(C)c2c1 (centres undefined)	12	-4	-13	-6	10	17	.
COC(=O)N1C(=O)[C@@](c2ccccc2)(C2CCCC2)N1C(=O)OC	31	37	5	42*	1	5	32*
CCOC(=O)c1sc2nc3c(cc2c1N)COC(C)(CC)C3 (centres undefined)	31	34	1	43*	9	-16	28
O=C(/C=C/c1cccc([N+](=O)[O-])c1)NCCSCc1ccccc1Cl	41	36	-4	36	13	19	.
Cc1c(C(=O)C(=O)N2CCCc3ccccc32)c2ccccc2n1C	29	16	22	43*	-2	2	24
O=C(Nn1c(COc2ccccc2)nc2ccccc2c1=O)C(Cl)(Cl)Cl	31	28	-2	40*	12	12	32*
O=C(Cc1ccc(S(=O)(=O)N2CCOCC2)s1)Nc1cc(Cl)ccc1Cl	34	23	-5	44*	-2	.	36*
CC1CCCC(C)N1/N=C/C=C/c1ccccc1[N+](=O)[O-] (centres undefined)	19	9	-4	41*	-4	11	13
